# TcdB GH inh = TcdB glycohydrolase inhibition. TcdB glycohydrolase enzymatic assay, plate reader. inhibition, % at 9.99 µM. 0.24% of 350,000 active; in the data active = inhibition above about 10%
# PrP 5UTR inh = suppresses PrP 5' UTR mRNA reporter expression; cell-based PrP 5' UTR mRNA reporter, plate reader; 0.35% of 340,000 active; inhibition, % (test concentration not listed); in the data active = inhibition above about 52%; also: 0 = median of the neutral control wells
# BioA inh = BioA (M. tuberculosis) enzyme inhibition; inhibition, % at 9.99 µM; purified M. tuberculosis BioA enzyme, plate reader; 0.096% of 360,000 active; in the data active = inhibition above about 40%
# Yp Topo-I inh = Y. pestis Topo-I inhibition via cleavage products. 0.064% of 360,000 active. AID 504884. Y. pestis Topo-I cleavage product accumulation, plate reader. activity, % at 10 µM; in the data active = activity above about 50%, passing the limit was not always enough
# * hit, by the source's call; . = no result given. Rows were chosen to be rich in hits. Some 0.53% of all compounds tested hit in one or more screens of this group.
SMILES,TcdB GH inh,PrP 5UTR inh,BioA inh,Yp Topo-I inh
O=C(NNC(=S)NCc1ccccc1)c1cccnc1,0,-22,0,9
CC[n+]1ccccc1/C=C/c1ccc(N(C)C)cc1,0,-16,-1,3
C[C@@H]1CCCCO[C@H](CN(C)CC2CCCCC2)[C@H](C)CN([C@@H](C)CO)C(=O)c2cc(NC(=O)Nc3ccc4c(c3)OCO4)ccc2O1,1,.,1,.
Cc1n[nH]c(=O)nc1Nc1ccc(O)cc1,21*,-14,0,8
COc1cc(O)ccc1C(=O)CCc1ccc(O)cc1,17*,-11,0,-7
CCC(=NC(C)c1ccccc1)c1c(O)[nH]c(=O)[nH]c1=O (configuration not stated),1,3,0,5
CCOc1ccccc1NC(=O)CCNS(=O)(=O)c1cccc2nonc12,14*,-22,-2,3
COC(=O)CCc1ccc(O)cc1,1,7,-1,0
C[C@H]1CN([C@@H](C)CO)C(=O)c2cc(NC(=O)C3CC3)ccc2O[C@@H]1CN(C)CC1CCCCC1,0,.,1,.
COc1ccc(CNC(=O)CN(Cc2ccc(C)cc2)S(=O)(=O)c2ccc(Cl)cc2)cc1,.,-18,0,52*
CN(c1ccccc1)S(=O)(=O)c1cccc(C(=O)NCCc2ccc(O)c(O)c2)c1,15*,-17,.,-9
Cc1ccc(S(=O)(=O)N(C)C[C@H]2OCCCC[C@@H](C)Oc3ccc(NC(=O)CCCN(C)C)cc3C(=O)N([C@@H](C)CO)C[C@H]2C)cc1,0,.,1,.
COc1ccc(/C(C)=N/OCC(=O)Nc2nc3ccccc3s2)cc1OC,0,-17,-1,9
O=C(c1ccccc1F)N1CCN(c2ccc([N+](=O)[O-])c3cccnc23)CC1,12*,-19,.,-7
CN(C)C(=O)[C@@H]1[C@@H](CO)[C@@H]2Cn3c(ccc(C4=CCCCC4)c3=O)[C@H]1N2Cc1ccncc1,0,.,-1,.
CN(C)CC(=O)N[C@H]1CC[C@@H](CCn2cc(CN(C)C)nn2)O[C@H]1CO,0,.,3,.
c1ccc(-c2nnc(OCC3CCCO3)c3ccccc23)cc1 (configuration not stated),11*,-18,7,15
CC(C)[C@@H]1COCc2cn(nn2)CC[C@@H](Cc2ccccc2)C(=O)N1,0,.,.,.
Nc1nc(CCOc2ccc(F)cc2)cs1,11*,-69,.,1
CCOc1ccc(S(=O)(=O)NCc2ccccc2Cl)cc1C(N)=O,20*,-6,.,5
O=C(Cn1nnc(-c2ccccc2)n1)NNC(=O)c1ccc(Br)cc1,-1,-33,.,56*
CN(C)/C=C(\C#N)C(=O)Nc1ccccc1,0,-23,.,5
Cc1ccc(NC(=O)C2OCCc3ccccc32)cc1C (configuration not stated),11*,-61,-1,-5
Cc1cc(C(=O)Cn2nc(C(=O)O)c3ccccc3c2=O)c(C)n1-c1ccc(OC(F)F)cc1,1,-38,.,68*
CC(C)CNC(=O)c1c(F)c(F)c(F)c(F)c1F,10*,-6,0,-2
SMILES,TcdB GH inh,PrP 5UTR inh,BioA inh,Yp Topo-I inh
COC(=O)c1ccccc1NC(=O)N1C[C@@H]2C[C@@H](C1)c1cccc(=O)n1C2,0,-9,-1,3
N/C(=N\OC(=O)c1cccc2ccccc12)c1ccccn1,1,-61,-2,1
O=C(NCc1ccccc1)C1CCCN(S(=O)(=O)c2cccnc2)C1 (configuration not stated),.,-6,-2,-6
CN(C)c1ccc(/C=C2/SC(=O)N(CCN=C3NS(=O)(=O)c4ccccc43)C2=O)cc1,0,-48,-1,-4
CCOc1ccc(CCNC(=O)c2cnccn2)cc1OCC,-1,0,19,-5
O=C(NNC(=S)NC(=O)c1cccnc1)c1ccccc1,.,2,-1,-4
COc1ccc(/C=C(\C#N)C(=O)Nc2ccccn2)cc1,1,-6,-1,5
CN1C[C@H]2[C@@H](c3ccccc31)[C@H](CO)N2C(=O)Nc1ccccc1,.,.,-4,.
O=C(NCC[C@@H]1CC[C@H](NC(=O)C2CCC2)[C@H](CO)O1)c1cc(Cl)cc(Cl)c1,-1,.,3,.
CCS(=O)(=O)Nc1ccc2c(c1)C(=O)N(C)[C@H]1CC[C@H](CC(=O)NC)O[C@@H]1CO2,0,.,.,.
CSc1ccccc1NC(=O)C1=CC(c2ccc(C)cc2)=NS(=O)(=O)N1C,29*,-8,-2,9
Oc1ccc(C[C@@H]2CNCCN2CCc2cc(C(F)(F)F)cc(C(F)(F)F)c2)cc1,0,4,0,-21
O=C(Cc1ccccc1)NNC(=S)NC(=O)c1cccnc1,19*,-54,0,-7
C[C@@H]1CN([C@H](C)CO)C(=O)c2cccc(NS(=O)(=O)c3ccc(F)cc3)c2O[C@@H]1CN(C)C(=O)Nc1ccccc1,1,.,0,.
CC(=O)NC[C@@H]1[C@@H](c2ccc(-c3cccnc3)cc2)[C@@H](CO)N1C(=O)C1CCC1,.,.,6,.
CC(=O)N(C)C[C@@H]1Oc2cc(/C=C/c3ccccc3)ccc2S(=O)(=O)N([C@H](C)CO)C[C@@H]1C,13*,.,4,.
CC(=O)Nc1ccc(NC(=O)[C@@H]2CCCN2S(=O)(=O)c2ccc3c(c2)OCCO3)cc1,16*,-6,-1,2
COc1cc(/C=C(\C#N)C(=O)N2CCCCC2)ccc1O,14*,-13,0,3
COc1cc(NC(=O)CSc2nc3[nH]ncc3c(=O)n2-c2ccccc2C)cc(OC)c1OC,18*,-37,.,4
C[C@@H]1CN([C@@H](C)CO)C(=O)c2cc(NC(=O)c3ccncc3)ccc2O[C@@H](C)CCCCO[C@H]1CN(C)C(=O)C1CCCCC1,1,.,0,.
COc1ccc([N+](=O)[O-])cc1NC(=S)NC(C)=O,16*,-2,.,-2
COc1ccc(CN(C)C[C@@H]2Oc3ccc(NC(=O)Nc4ccc(F)cc4)cc3CC(=O)N([C@H](C)CO)C[C@@H]2C)cc1,-2,.,-5,.
CSc1nnc(NC(=O)c2ccc3c(c2)OCO3)s1,2,63*,-1,7
CCCc1cn(CC[C@H]2CC[C@H](NS(=O)(=O)c3ccc(-c4ccccc4)cc3)[C@@H](CO)O2)nn1,0,.,1,.
CO[C@@H]1CN(C)C(=O)c2ccc(NC(C)=O)cc2OC[C@H](C)N(C(=O)C2CCOCC2)C[C@H]1C,1,.,0,.
SMILES,TcdB GH inh,PrP 5UTR inh,BioA inh,Yp Topo-I inh
CC(C)NC(=O)N(C)C[C@@H]1Oc2c(NS(=O)(=O)c3ccc(Cl)cc3)cccc2C(=O)N([C@H](C)CO)C[C@H]1C,1,.,-1,.
CCOC(=O)c1cc2c(ccn2C)n1Cc1ccc(Cl)cc1,3,-9,.,5
Cc1ccc(OC(=O)CCC(=O)Oc2ccc(C)cc2C)c(C)c1,0,-1,-1,60*
COc1cc([N+](=O)[O-])ccc1NC(=O)Oc1ccc(NC(C)=O)cc1,10*,-40,2,-1
COc1ccc(CNC(=O)CN(C)S(=O)(=O)c2ccc(Cl)cc2)cc1,-1,-26,-1,6
Nc1ccc(-c2cc3ccccc3oc2=O)cc1,1,85*,0,3
O=C(Cc1ccccn1)c1ccncc1,10*,9,-1,4
CC(Oc1ccc(Cl)cc1Cl)C(=O)Nc1cccc(O)c1 (configuration not stated),0,-32,-23,-1
COc1ccc(-c2nc3c(c(=O)[nH]c(=O)n3Cc3ccccc3)n2Cc2ccccc2)cc1,.,-20,-3,64*
C=CCc1ccc2c(c1)OCO2,1,.,.,.
